Test results from PubChem BioAssay (NCATS).
Inconclusive results are not listed. Active and inactive are the calls of the source. Calls follow the shape of the dose curve; as a rule, active = well fitted curve in the direction sought with a large enough effect; inconclusive = small, poorly fitted or top-dose-only effect, or another doubt; inactive = no such curve, though single readings can be large; an effect the other way counts as inactive or inconclusive.

Key:
[1] = qHTS of pediatric cancer cell lines to identify multiple opportunities for drug repurposing: Primary screen for A673 cells (AID 1347092); settings: A673 Ewing sarcoma viability, CellTiter-Glo ATP luminescence, 48 h; series mostly up to 46 µM; also: % is scaled to controls: 0 for no effect and ±100 for the full control effect; nearly all actives have a fitted effect of over 45% in size
Outline: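 Cells are plated, rested 5 h, dosed by pintool, incubated 48 h, then lysed with CellTiter-Glo and read by luminescence. DMSO is the neutral control; bortezomib at 2.3 uM final is the positive control.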

[2] = qHTS of pediatric cancer cell lines to identify multiple opportunities for drug repurposing: Primary screen for SK-N-MC cells (AID 1347093); settings: SK-N-MC viability, CellTiter-Glo luminescence, 48 h; series mostly up to 46 µM;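 also: plate controls were DMSO neutral control for no effect and bortezomib for full effect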
Outline: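 Metabolically active cells were quantified by ATP-dependent luminescence (CellTiter-Glo, 15 min at room temperature) following 48 h treatment. Cells had been plated at 500-1,000 per well and settled for 5 h beforehand.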

[3] = qHTS of pediatric cancer cell lines to identify multiple opportunities for drug repurposing: Primary screen for BT-37 cells (AID 1347094); settings: BT-37 viability, CellTiter-Glo luminescence, 48 h; series mostly up to 57.3 µM;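 also: plate controls were DMSO for no effect and bortezomib for full effect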
Outline: (§1)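 Following a 5-hour attachment period, cells at 500-1,000/well received compounds and were cultured for 48 hours. CellTiter-Glo was added and luminescence read to estimate viable, metabolically active cells.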

[4] = qHTS of pediatric cancer cell lines to identify multiple opportunities for drug repurposing: Primary screen for NB-EBc1 cells (AID 1347095); settings: NB-EBc1 neuroblastoma viability, CellTiter-Glo luminescence, 48 h; series mostly up to 46 µM;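 also: plate controls were DMSO neutral control for no effect and bortezomib for full effect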
Outline: as §1

[5] = qHTS of pediatric cancer cell lines to identify multiple opportunities for drug repurposing: Primary screen for U-2 OS cells (AID 1347096); settings: U-2 OS viability, CellTiter-Glo luminescence, 48 h; series mostly up to 46 µM;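 also: plate controls were DMSO wells for no effect and bortezomib positive control wells for full effect; nearly all actives have a fitted effect of over 50% in size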
Outline: (§2)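 Cells (500-1,000/well) in growth media were settled 5 h at 37 degrees C, then given compounds for 48 h. Viability was read as CellTiter-Glo luminescence. Primary runs used MIPE at 11 points (0.78 nM-46 µM) and NPC at 8 points (0.59 nM-46 µM); follow-ups used 11 points.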

[6] = qHTS of pediatric cancer cell lines to identify multiple opportunities for drug repurposing: Primary screen for Saos-2 cells (AID 1347097); settings: Saos-2 viability, CellTiter-Glo ATP luminescence, 48 h; series mostly up to 46 µM; also: % is scaled to controls: 0 for no effect and ±100 for the full control effect; nearly all actives have a fitted effect of over 40% in size
Outline: as §1

[7] = qHTS of pediatric cancer cell lines to identify multiple opportunities for drug repurposing: Primary screen for SK-N-SH cells (AID 1347098); settings: SK-N-SH viability, CellTiter-Glo luminescence, 48 h; series mostly up to 57 µM;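 also: DMSO served as neutral control and bortezomib at 2.3 µM as positive control; % is scaled to controls: 0 for no effect and ±100 for the full control effect; nearly all actives have a fitted effect of over 65% in size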
Outline: (§3)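 Cells (500-1,000/well) rested 5 h, then received compounds for 48 h; metabolically active cells were measured by CellTiter-Glo luminescence. Final concentrations spanned up to 46 µM (MIPE, 11-point) or 0.59 nM-46 µM (NPC, 8-point) in primary screens, 11-point in follow-ups.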

[8] = qHTS of pediatric cancer cell lines to identify multiple opportunities for drug repurposing: Primary screen for LAN-5 cells (AID 1347100); settings: LAN-5 neuroblastoma viability, CellTiter-Glo luminescence, 48 h; series mostly up to 46 µM;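 also: plate controls were DMSO neutral control for no effect and bortezomib positive control for full effect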
Outline: as §2

[9] = qHTS of pediatric cancer cell lines to identify multiple opportunities for drug repurposing: Primary screen for BT-12 cells (AID 1347101); settings: BT-12 viability, CellTiter-Glo luminescence, 48 h; series mostly up to 57.3 µM;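 also: plate controls were DMSO for no effect and bortezomib positive control for full effect; nearly all actives have a fitted effect of over 25% in size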
Outline: as §3

[10] = qHTS of pediatric cancer cell lines to identify multiple opportunities for drug repurposing: Primary screen for NB1643 cells (AID 1347099); settings: NB1643 neuroblastoma viability, CellTiter-Glo luminescence, 48 h; series mostly up to 46 µM;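 also: plate controls were DMSO neutral control for no effect and bortezomib positive control for full effect; nearly all actives have a fitted effect of over 50% in size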
Outline: as §1

O=C1C(c2[nH]c3ccccc3c2O)=Nc2ccccc21
inactive: outcome [1] | Potency [2] | outcome [3] | outcome [4] | outcome [5] | outcome [6] | outcome [7] | outcome [8] | outcome [9]

CC(=O)Nc1ccccc1
inactive: outcome [1] | Potency [2] | outcome [3] | outcome [4] | outcome [5] | outcome [6] | outcome [7] | Potency [10] | outcome [8] | outcome [9]

Cc1ccc(S(=O)(=O)NC(=O)NC2CCCCC2)cc1
inactive: outcome [1] | Potency [2] | outcome [3] | outcome [4] | outcome [5] | outcome [6] | outcome [7] | outcome [8] | outcome [9]

NC(=O)CCCCC1CCSS1 (stereo unspecified)
inactive: outcome [1] | Potency [2] | outcome [3] | outcome [4] | outcome [5] | outcome [6] | outcome [7] | outcome [8] | outcome [9]

CO[C@@]1(NC(=O)C(C(=O)O)c2ccc(O)cc2)C(=O)N2C(C(=O)O)=C(CSc3nnnn3C)CO[C@@H]21 (stereo partly specified)
inactive: outcome [1] | Potency [2] | outcome [3] | outcome [4] | outcome [5] | outcome [6] | outcome [7] | Potency [10] | outcome [8] | outcome [9]

O=C(O)CCCc1ccccc1
inactive: outcome [1] | Potency [2] | outcome [3] | outcome [4] | outcome [5] | outcome [6] | outcome [7] | outcome [8] | outcome [9]

COc1ccccc1OCC(O)CO (stereo unspecified)
inactive: outcome [1] | Potency [2] | outcome [3] | outcome [4] | outcome [5] | outcome [6] | outcome [7] | Potency [10] | outcome [8] | outcome [9]

CC(=O)[C@@]1(O)CC[C@H]2[C@@H]3C[C@H](C)C4=CC(=O)C=C[C@]4(C)[C@@]3(F)[C@@H](O)C[C@@]21C
inactive: outcome [1] | Potency [2] | outcome [3] | outcome [4] | outcome [5] | outcome [6] | outcome [7] | outcome [8] | outcome [9]

Cc1ccccc1N=Nc1ccc(N=Nc2c(O)ccc3ccccc23)c(C)c1
inactive: outcome [1] | Potency [2] | outcome [3] | outcome [4] | outcome [5] | outcome [6] | outcome [7] | Potency [10] | outcome [8] | outcome [9]

CCN[C@H]1CN(CCCOC)S(=O)(=O)c2sc(S(N)(=O)=O)cc21
inactive: outcome [1] | Potency [2] | outcome [3] | outcome [4] | outcome [5] | outcome [6] | outcome [7] | outcome [8]

NNC(=O)CP(=O)(c1ccccc1)c1ccccc1
inactive: outcome [1] | Potency [2] | outcome [3] | outcome [4] | outcome [5] | outcome [6] | outcome [7] | outcome [8] | outcome [9]

CC(=O)N[C@H]1[C@H]([C@H](O)[C@H](O)CO)OC(C(=O)O)=C[C@@H]1N=C(N)N
inactive: outcome [1] | Potency [2] | outcome [3] | outcome [4] | outcome [5] | outcome [6] | outcome [7] | outcome [8] | outcome [9]

Cc1cc(C)nc(NS(=O)(=O)c2ccc(N)cc2)n1
inactive: outcome [1] | Potency [2] | outcome [3] | outcome [4] | outcome [5] | outcome [6] | outcome [7] | Potency [10] | outcome [8] | outcome [9]

CC[N+](CC)(CC(=O)Nc1c(C)cccc1C)Cc1ccccc1
inactive: outcome [1] | Potency [2] | outcome [3] | outcome [4] | outcome [5] | outcome [6] | outcome [7] | outcome [8] | outcome [9]

C=CCN1C[C@H](C(=O)N(CCCN(C)C)C(=O)NCC)C[C@@H]2c3cccc4[nH]cc(c34)C[C@H]21
inactive: outcome [1] | Potency [2] | outcome [3] | outcome [4] | outcome [5] | outcome [6] | outcome [7] | outcome [8] | outcome [9]

CC(C)=CCC/C(C)=C/CO
inactive: outcome [1] | Potency [2] | outcome [3] | outcome [4] | outcome [5] | outcome [6] | outcome [7] | outcome [8] | outcome [9]

CN/C(=C\[N+](=O)[O-])NCCSCc1csc(CN(C)C)n1
inactive: outcome [1] | Potency [2] | outcome [3] | outcome [4] | outcome [5] | outcome [6] | outcome [7] | Potency [10] | outcome [8] | outcome [9]

NC(=O)CC[C@@H](N)C(=O)O
inactive: outcome [1] | Potency [2] | outcome [3] | outcome [4] | outcome [5] | outcome [6] | outcome [7] | outcome [8] | outcome [9]

Cc1ccsc1/C=C/C1=NCCCN1C
inactive: outcome [1] | Potency [2] | outcome [3] | outcome [4] | outcome [5] | outcome [6] | outcome [7] | outcome [8]

O=C(O)[C@@H]1[C@H]2C[C@H]3c4[nH]c5ccccc5c4CCN3C[C@@H]2CC[C@@H]1O
inactive: outcome [1] | Potency [2] | outcome [3] | outcome [4] | outcome [5] | outcome [6] | outcome [7] | Potency [10] | outcome [9]

NS(=O)(=O)c1cc(C2(O)NC(=O)c3ccccc32)ccc1Cl (stereo unspecified)
inactive: outcome [1] | Potency [2] | outcome [3] | outcome [4] | outcome [5] | outcome [6] | outcome [7] | Potency [10] | outcome [8] | outcome [9]

COc1cc(O)cc(O)c1
inactive: outcome [1] | Potency [2] | outcome [3] | outcome [4] | outcome [5] | outcome [6] | Potency [10] | outcome [8] | outcome [9]

O=C(NCCCN1CCOCC1)c1ccc(Cl)cc1
inactive: outcome [1] | Potency [2] | outcome [3] | outcome [5] | outcome [6] | outcome [7] | Potency [10] | outcome [8] | outcome [9]

CCCCCCCCCCOc1cc2c(=O)c(C(=O)OCC)c[nH]c2cc1OCC
inactive: activity change, negative = cytotoxic [1] -6.98% [at 4.84 µM] | activity change, negative = cytotoxic [2] -8.08% [at 4.84 µM] | activity change, negative = cytotoxic [3] 9.52% [at 6.03 µM] | activity change, negative = cytotoxic [4] 9.4% [at 4.84 µM] | activity change, negative = cytotoxic [5] 0.999% [at 4.84 µM] | activity change, negative = cytotoxic [7] 2.61% [at 6 µM] | activity change, negative = cytotoxic [10] 5.42% [at 4.84 µM] | activity change, negative = cytotoxic [8] 22.4% [at 4.84 µM] | activity change, negative = cytotoxic [9] 6.24% [at 6.03 µM]

CC(=O)N(CC(O)CN(C(C)=O)c1c(I)c(C(=O)NCC(O)CO)c(I)c(C(=O)NCC(O)CO)c1I)c1c(I)c(C(=O)NCC(O)CO)c(I)c(C(=O)NCC(O)CO)c1I (stereo unspecified)
inactive: outcome [1] | Potency [2] | outcome [3] | outcome [5] | outcome [6] | outcome [7] | Potency [10] | outcome [8]

OCc1ccc(Cl)cc1Cl
inactive: outcome [1] | Potency [2] | outcome [3] | outcome [4] | outcome [5] | Potency [10] | outcome [8] | outcome [9]

NCC1CCC(C(=O)Oc2ccc(CCC(=O)O)cc2)CC1 (stereo unspecified)
inactive: outcome [1] | Potency [2] | outcome [3] | outcome [5] | outcome [6] | outcome [7] | Potency [10] | outcome [8] | outcome [9]
